“And” between values parts separate entries of the source, which are not always exact repeats. Equal values may be shown once. Among all 220,000 compounds or so, about 8,200 (3.7%) were called active.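 Rule for the calls: active = compounds that reduced the stress-induced luciferase reporter signal by more than about 70% of percent inhibition (limit read from the data); inactive = the rest.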 What follows is part of a selection rich in actives, with near analogues and random picks from the rest. The source holds several records for some structures; these can differ, active in one and inactive in another.
Assay: blockers of ER-stress CHOP reporter expression – cell-based, unfolded protein response, luciferase reporter, primary screen (AID 2732);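 note: 0% = tunicamycin plus vehicle and 100% = wells without tunicamycin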
Settings: CHO-K1 CHOP-promoter luciferase, tunicamycin-induced, 15-18 h; at 10 µM; stronger effect = higher value
For CCCOc1cc(C)c(S(=O)(=O)n2nnc3ccccc32)cc1C, the inhibition was -25.8% (inactive). In the case of Cc1nc(C)c2c(c1C(F)(F)F)-c1ccccc1C2(F)F, the inhibition is reported as 84.7% (active). With O=C(NNc1cc(Cl)cc(Cl)c1)c1c(F)cccc1Cl the inhibition was 30.1% (inactive). With COc1ccc(Cl)cc1CSc1ncn[nH]1 the inhibition was -7.32% (inactive). For CSCC[C@H](NC(=O)NC1CCCC1)C(=O)O, the inhibition was -0.23% (inactive). With COc1ccc(CN2C(=O)C(C)S/C2=N/N=C/c2ccco2)cc1 (stereo unspecified) the inhibition was 5.76% (inactive). In the case of O=C(Nc1ccccc1N1CCN(C(=O)c2ccccc2)CC1)c1ccc2c(c1)OCO2, the inhibition is reported as 40% (inactive). With O=C(NNC(=S)NC1CC2CCC1C2)c1ccc(Cl)cc1 (stereo unspecified) the inhibition was -10.6% (inactive). With CC(=O)N1CC[n+]2c(-c3ccc([N+](=O)[O-])cc3)csc21 the inhibition was -3.95% (inactive). For CN(C)C(=S)Nc1ccc(Br)cc1Cl, the inhibition was -7.26% (inactive). In the case of O=C(O)c1ccc(/C=N/Nc2nc(N3CCCCC3)nc(N3CCCCC3)n2)cc1, the inhibition is reported as 5.9% (inactive). With COc1ccc(C(=O)Nc2ccccc2C(=O)N/N=C/c2ccccc2OC)cc1 the inhibition was -12.8% (inactive). For CCS(=O)(=O)Nc1cccc(-c2cc(-c3ccccc3)c3cc(C)ccc3n2)c1, the inhibition was 78.8% (active). In the case of C=CCNC(=O)CSc1nc2scc(-c3ccco3)c2c(=O)n1CC=C, the inhibition is reported as -19.4% (inactive). For Cc1ccc(OS(=O)(=O)c2ccc(-c3csc(C)n3)s2)c(C)c1, the inhibition was 22.5% (inactive). With CC(=O)c1c(C)[nH]c(C(=O)COC(=O)c2cccc(S(=O)(=O)N(C)c3ccccc3)c2)c1C the inhibition was 86.8% (active). For O=C(Cn1cnc2c(nnn2Cc2ccc(F)cc2)c1=O)NCc1ccc2c(c1)OCO2, the inhibition was 37.3% (inactive). With Cc1cc(C)nc(S/C=C/C(=O)c2ccccc2)n1 the inhibition was 24.8% (inactive). In the case of CCN(CC)CCCN=C(N)N, the inhibition is reported as 3.64% (inactive). In the case of CSCCC1NC2(C(=O)Nc3ccc(Cl)cc32)[C@@H]2C(=O)N(C3CCCC3)C(=O)[C@H]12 (stereo partly specified), the inhibition is reported as 85.7% (active). With COc1ccc(N=C(C)c2sc3ccccc3c2O)cc1 the inhibition was 1.74% (inactive). For O=C(O)c1ccccc1C(=O)Nc1ccccc1[N+](=O)[O-], the inhibition was -7.32% (inactive). With CCCCCC(O)c1cccc(OCc2ccc3ccccc3n2)c1 (stereo unspecified) the inhibition was 88.4% (active) and -8.07% (inactive). For O=C(/C=C/c1ccc(Cl)cc1)N1CCN(c2ccccc2[N+](=O)[O-])CC1, the inhibition was 32.3% (inactive). For O=C(COC(=O)c1ccc(F)cc1)Nc1nc2ccc([N+](=O)[O-])cc2s1, the inhibition was 7.2% (inactive). In the case of CC(NS(=O)(=O)c1ccccc1)c1n[nH]c(=S)n1-c1ccccc1 (stereo unspecified), the inhibition is reported as 19.4% (inactive). In the case of C[C@H](NC(=O)OC(C)(C)C)c1nnc(SCC(N)=O)o1, the inhibition is reported as 26.6% (inactive). In the case of CC(=O)Nc1ccc(/C=N/NC(=O)c2cccs2)cc1, the inhibition is reported as -21.6% (inactive). For Cn1c(SCC(=O)N2CCOCC2)nnc1-c1ccc2ncccc2c1, the inhibition was -14.7% (inactive). With O=C(N/N=C/C=C/c1ccccc1)C1CC1(c1ccccc1)c1ccccc1 (stereo unspecified) the inhibition was 82.4% (active). For CCN(CC)C(=O)CC(c1ccc2c(c1)OCO2)c1c(OC)cc(OC)c2c(-c3ccccc3)cc(=O)oc12 (stereo unspecified), the inhibition was 9.26% (inactive). With Cc1nn(CC(=O)N/N=C/c2ccc(F)cc2)c(C)c1[N+](=O)[O-] the inhibition was -4.46% (inactive). For COc1ccc(C(=O)N/N=C(\C)CC(=O)Nc2ccc(Cl)cn2)cc1, the inhibition was 4.2% (inactive). For Cc1cc(=O)oc2c(C(=O)c3ccccc3)c(OCC(N)=O)ccc12, the inhibition was 6.93% (inactive). For COCCOC(=O)C1=C(C)N=c2s/c(=C\c3cccs3)c(=O)n2C1c1cccs1 (stereo unspecified), the inhibition was 4.98% (inactive). With O=C(NC(=O)N1CCSCC1)c1c(Cl)cccc1Cl the inhibition was 12.1% (inactive). For O=C(Nc1nnc(CCN2CCCCC2)s1)c1cccc(Cl)c1, the inhibition was 6.02% (inactive). In the case of CS(=O)(=O)c1ccc2nnn(OCC(=O)Nc3cccc(C#N)c3)c2c1, the inhibition is reported as 7.09% (inactive). In the case of Cc1cc(N2CCN(C)CC2)nc2ccc(NC(=S)N3CCOCC3)cc12, the inhibition is reported as 2.29% (inactive). With C=CCSc1nc(N)cc(=O)[nH]1 the inhibition was 14.8% (inactive). In the case of CC(=O)Nc1nc2c(s1)C(=O)NCC(C)(C)C2, the inhibition is reported as 12.8% (inactive). For COc1ccc(OC)c(NC(=O)N[C@H](Cc2ccccc2)C(=O)NN)c1, the inhibition was 17.5% (inactive). For Cc1ccc(C(=O)NCC(=O)OCC(=O)Nc2cccc(S(=O)(=O)N3CCCC3)c2)cc1C, the inhibition was -17.8% (inactive). In the case of Cc1ccc(NC(=O)c2nc[nH]c2C(=O)N[C@@H](CCCCNC(=O)OC(C)(C)C)C(=O)OC(C)(C)C)cc1, the inhibition is reported as 60.9% (inactive). With CCOC(=O)C(=CNNc1ccsc1C(=O)OC)C(=O)OCC the inhibition was 8.45% (inactive). For COc1ccc(-c2csc(NC3OC(=O)c4ccccc43)n2)cc1 (stereo unspecified), the inhibition was -118% (inactive). With O=C(NCc1ccc2c(c1)OCO2)c1sccc1Br the inhibition was 8.42% (inactive). For COC(=O)c1ccc(NC(=O)Nc2ccc(C)cc2)cc1, the inhibition was 26.6% (inactive). In the case of C/C(=N\NC(=S)NC(C)C)c1ccc(C(C)(C)C)cc1, the inhibition is reported as 72.1% (active). With Nn1c(SCc2ccccc2)nnc1C1CCCCC1 the inhibition was -9.53% (inactive). With O=C(NNC(=O)c1csc(-c2cccnc2)n1)Nc1ccc(Cl)cc1 the inhibition was -32.3% (inactive). In the case of O=[N+]([O-])c1cc(Cl)cc(/C=N/NC(=S)Nc2cc(S(=O)(=O)N3CCOCC3)ccc2Cl)c1O, the inhibition is reported as 24.1% (inactive). For O=C1N=C(N2CCc3ccccc3C2)S/C1=C\c1ccc(O)cc1, the inhibition was -2.8% (inactive). In the case of Cc1ccsc1C(=O)OCC(=O)c1cc2ccccc2o1, the inhibition is reported as 67.4% (inactive). For O=C(N/N=C/c1cccc2cccnc12)[C@H]1C[C@@H]1c1ccccc1, the inhibition was 52.4% (inactive). In the case of FC(F)(F)c1ccc(-n2cn[nH]c2=S)cc1, the inhibition is reported as 9.71% (inactive). With C1=C(CCNc2ncnc3c2cnn3-c2ccccc2)CCCC1 the inhibition was 88% (active). With c1ccc(CCN2CN=C(Nc3nc4ccccc4o3)NC2)cc1 the inhibition was 94.3% (active). For Cn1c(=NC(=O)c2ccc3c(c2)OCCO3)sc2cc(S(C)(=O)=O)ccc21, the inhibition was 91.9% (active). For COc1ccc2nc(/N=C(\N)NC(=O)Nc3ccccc3)nc(C)c2c1, the inhibition was 29.8% (inactive). In the case of CC12C(=O)N(c3ccccc3)C(=O)C1C(c1ccccc1)N1CCCN12 (stereo unspecified), the inhibition is reported as 7.95% (inactive).

Reference: PubChem BioAssay AID2732 (Emory University Molecular Libraries Screening Center, 2010)
